Measured values from PubChem BioAssay AID1159580 (chemical genetic matrix, 2015).
In all, about 5,500 compounds went through this assay and about 2,000 (36%) were called active. About 18% were inconclusive and are not listed. Rule as the data show it: active = normalized growth mostly below about 0.91 (no sharp cut-off); inconclusive = no clear call, values can overlap the other calls; inactive = mostly above about 0.92. The list shows a part of the results.

Assay: chemical genetic growth profiling, strain panel (AID 1159580);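 also: tested at 20 µM; growth read once vehicle control cultures reached saturation at 30 °C; 1 = growth at the plate median or of vehicle wells; lower values mean less growth of the strain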
Settings: growth OD

Measured: normalized growth

CCCC(=O)O[C@]1(C(=O)CO)CCC2[C@@H]3CCC4=CC(=O)CC[C@]4(C)C3[C@@H](O)C[C@@]21C (stereo not given in full)
inactive: S. cerevisiae deletion strains, locus YJR066W, strain TOR1, active compounds read low 0.99 | S. cerevisiae deletion strains, locus YKL009W, strain mrt4, active compounds read low 0.958 | S. cerevisiae deletion strains, locus YKL068W, active compounds read low 1.02 | S. cerevisiae deletion strains, locus YKL085W, strain MDH1 (second series), active compounds read low 1.01 | S. cerevisiae deletion strains, locus YKL085W, strain MDH1, active compounds read low 1.01 | S. cerevisiae deletion strains, locus YKL160W, strain elf1, active compounds read low 1.01 | S. cerevisiae deletion strains, locus YKL190W, strain CNB1, active compounds read low 1 | S. cerevisiae deletion strains, locus YKR001C, strain vps1, active compounds read low 0.982 | S. cerevisiae deletion strains, locus YKR026C, strain gcn3, active compounds read low 1.01 | S. cerevisiae deletion strains, locus YKR091W, strain srl3, active compounds read low 1 | S. cerevisiae deletion strains, locus YLL001W, strain dnm1, active compounds read low 1.01 | S. cerevisiae deletion strains, locus YLL026W, active compounds read low 1 | S. cerevisiae deletion strains, locus YLL041C, strain sdh2, active compounds read low 1 | S. cerevisiae deletion strains, locus YLR027C, strain aat2, active compounds read low 1 | S. cerevisiae deletion strains, locus YLR039C, strain RIC1, active compounds read low 0.988 | S. cerevisiae deletion strains, locus YLR058C, strain SHM2, active compounds read low 1.01 | S. cerevisiae deletion strains, locus YLR102C, strain apc9, active compounds read low 0.985 | S. cerevisiae deletion strains, locus YLR113W, strain HOG1, active compounds read low 1.07 | S. cerevisiae deletion strains, locus YLR221C, strain rsa3, active compounds read low 1.01 | S. cerevisiae deletion strains, locus YLR258W, strain gsy2, active compounds read low 1.01 | S. cerevisiae deletion strains, locus YLR262C, strain YPT6 (second series), active compounds read low 1.01 | S. cerevisiae deletion strains, locus YLR262C, strain YPT6, active compounds read low 1.01 | S. cerevisiae deletion strains, locus YLR268W, strain sec22, active compounds read low 0.988 | S. cerevisiae deletion strains, locus YLR320W, strain mms22, active compounds read low 1.02 | S. cerevisiae deletion strains, locus YLR330W, strain CHS5, active compounds read low 1.01 | S. cerevisiae deletion strains, locus YLR342W, strain FKS1 (second series), active compounds read low 0.996 | S. cerevisiae deletion strains, locus YLR342W, strain FKS1, active compounds read low 1.02 | S. cerevisiae deletion strains, locus YLR357W, strain rsc2, active compounds read low 1 | S. cerevisiae deletion strains, locus YLR370C, strain arc18, active compounds read low 1.01 | S. cerevisiae deletion strains, locus YLR371W, strain rom2, active compounds read low 0.996 | S. cerevisiae deletion strains, locus YLR384C, strain iki3, active compounds read low 1.01 | S. cerevisiae deletion strains, locus YLR418C, strain cdc73, active compounds read low 0.934 | S. cerevisiae deletion strains, locus YML016C, strain PPZ1, active compounds read low 1.01 | S. cerevisiae deletion strains, locus YML032C, strain rad52, active compounds read low 0.948 | S. cerevisiae deletion strains, locus YML120C, strain ndi1, active compounds read low 0.992 | S. cerevisiae deletion strains, locus YML124C, strain tub3, active compounds read low 0.996 | S. cerevisiae deletion strains, locus YMR058W, strain fet3, active compounds read low 1.01 | S. cerevisiae deletion strains, locus YMR078C, strain ctf18, active compounds read low 0.984 | S. cerevisiae deletion strains, locus YMR125W, strain sto1, active compounds read low 1.02 | S. cerevisiae deletion strains, locus YMR129W, active compounds read low 1.01 | S. cerevisiae deletion strains, locus YMR205C, strain PFK2, active compounds read low 1.02 | S. cerevisiae deletion strains, locus YMR223W, strain ubp8, active compounds read low 0.951 | S. cerevisiae deletion strains, locus YMR231W, strain pep5, active compounds read low 1.01 | S. cerevisiae deletion strains, locus YMR263W, strain SAP30, active compounds read low 1.01 | S. cerevisiae deletion strains, locus YMR307W, strain GAS1, active compounds read low 0.999 | S. cerevisiae deletion strains, locus YNL067W, strain RPL9B, active compounds read low 1.01 | S. cerevisiae deletion strains, locus YNL071W, strain lat1, active compounds read low 1 | S. cerevisiae deletion strains, locus YNL128W, strain TEP1, active compounds read low 0.994 | S. cerevisiae deletion strains, locus YNL153C, strain GIM3, active compounds read low 1.02 | S. cerevisiae deletion strains, locus YNL183C, strain NPR1, active compounds read low 0.995 | S. cerevisiae deletion strains, locus YNL209W, strain ssb2, active compounds read low 1 | S. cerevisiae deletion strains, locus YNL233W, strain BNI4, active compounds read low 1.02 | S. cerevisiae deletion strains, locus YNL248C, strain rpa49, active compounds read low 1.02 | S. cerevisiae deletion strains, locus YNL250W, strain rad50, active compounds read low 0.983 | S. cerevisiae deletion strains, locus YNL271C, strain bni1, active compounds read low 0.992 | S. cerevisiae deletion strains, locus YNL298W, strain CLA4, active compounds read low 0.972 | S. cerevisiae deletion strains, locus YNL307C, strain MCK1, active compounds read low 0.982 | S. cerevisiae deletion strains, locus YNL322C, strain KRE1 (second series), active compounds read low 1.01 | S. cerevisiae deletion strains, locus YNR049C, strain mso1, active compounds read low 1.01 | S. cerevisiae deletion strains, locus YNR052C, strain pop2, active compounds read low 0.975 | S. cerevisiae deletion strains, locus YOL006C, strain TOP1, active compounds read low 1.06 | S. cerevisiae deletion strains, locus YOL012C, strain htz1 1.05 | S. cerevisiae deletion strains, locus YOL147C, strain pex11, active compounds read low 0.982 | S. cerevisiae deletion strains, locus YOR001W, strain rrp6, active compounds read low 1.02 | S. cerevisiae deletion strains, locus YOR061W, strain CKA2, active compounds read low 1.01 | S. cerevisiae deletion strains, locus YOR069W, strain VPS5, active compounds read low 1 | S. cerevisiae deletion strains, locus YOR070C, strain gyp1, active compounds read low 1 | S. cerevisiae deletion strains, locus YOR080W, strain dia2, active compounds read low 0.997 | S. cerevisiae deletion strains, locus YOR083W, strain WHI5, active compounds read low 1 | S. cerevisiae deletion strains, locus YOR106W, strain vam3, active compounds read low 1 | S. cerevisiae deletion strains, locus YOR136W, strain idh2, active compounds read low 0.983 | S. cerevisiae deletion strains, locus YOR144C, strain elg1, active compounds read low 0.977 | S. cerevisiae deletion strains, locus YOR184W, strain ser1, active compounds read low 0.963 | S. cerevisiae deletion strains, locus YOR231W, strain MKK1, active compounds read low 1.09 | S. cerevisiae deletion strains, locus YOR265W, strain rbl2, active compounds read low 1 | S. cerevisiae deletion strains, locus YOR270C, strain vph1, active compounds read low 1.01 | S. cerevisiae deletion strains, locus YOR290C, strain snf2, active compounds read low 1 | S. cerevisiae deletion strains, locus YOR316C, strain cot1, active compounds read low 0.994 | S. cerevisiae deletion strains, locus YPL051W, strain arl3, active compounds read low 1 | S. cerevisiae deletion strains, locus YPL055C, strain LGE1, active compounds read low 1.04 | S. cerevisiae deletion strains, locus YPL078C, strain atp4, active compounds read low 1.01 | S. cerevisiae deletion strains, locus YPL106C, strain sse1, active compounds read low 1.02 | S. cerevisiae deletion strains, locus YPL240C, strain hsp82, active compounds read low 1 | S. cerevisiae deletion strains, locus YPL256C, strain CLN2, active compounds read low 1.05 | S. cerevisiae deletion strains, locus YPR119W, strain clb2, active compounds read low 0.993 | S. cerevisiae deletion strains, locus YPR141C, strain kar3, active compounds read low 1.01 | S. cerevisiae deletion strains, locus YPR163C, strain tif3, active compounds read low 1.01 | S. cerevisiae deletion strains, locus YPR167C, strain met16, active compounds read low 0.99 | S. cerevisiae deletion strains, strain wtn01, active compounds read low 0.961 | S. cerevisiae strains, strain wild type, active compounds read low 1.01
